Test results as given in PubChem BioAssay AID1508608 (The Scripps Research Institute Molecular Screening Center, 2020).
The whole screen tested about 2,300 compounds, of which about 20 (0.9%) were called active. Shown is part of a subset that was picked to be rich in actives. Unmarked numbers belong to inactive results.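 The calls were made as follows: active = mean activation across replicates above 26.72%, the hit cutoff set for this confirmation screen; inactive = the rest.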

molecular target: G-protein coupled receptor 151 (Homo sapiens) (UniProt Q8TDV0); experiment: GPR151 activators, triplicate retest, confirmation, cell-based, PathHunter beta-arrestin, luminescence, set 2 (AID 1508608); details: GPR151 PathHunter beta-arrestin cells, 90 min, at 11.2 µM, stronger effect = higher value; 100% = signal from added EA reagent unless noted;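 also: 0% = plate median of compound wells and 100% = EA reagent high control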
Sequence (Q8TDV0 whole entry, looked up): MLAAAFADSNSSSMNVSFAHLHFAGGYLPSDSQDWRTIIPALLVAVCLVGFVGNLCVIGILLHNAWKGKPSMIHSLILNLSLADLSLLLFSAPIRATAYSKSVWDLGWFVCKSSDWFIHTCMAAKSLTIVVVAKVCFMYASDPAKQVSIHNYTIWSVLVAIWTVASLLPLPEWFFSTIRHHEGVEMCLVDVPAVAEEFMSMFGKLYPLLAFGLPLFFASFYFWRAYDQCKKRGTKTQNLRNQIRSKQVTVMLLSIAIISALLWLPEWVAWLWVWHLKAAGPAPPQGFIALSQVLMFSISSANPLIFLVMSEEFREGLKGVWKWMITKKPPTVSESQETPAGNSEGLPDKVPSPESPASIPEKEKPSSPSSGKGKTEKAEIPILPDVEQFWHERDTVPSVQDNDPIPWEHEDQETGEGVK

Structure (SMILES) | activation
C[C@H]1CC[C@@H]2[C@@H](C)[C@H]3[C@H](CC4[C@@H]5CC=C6CC(O[C@@H]7O[C@H](CO)C(O[C@@H]8O[C@@H](C)[C@H](O)[C@@H](O)[C@H]8O)[C@H](O)[C@H]7O[C@@H]7O[C@@H](C)[C@H](O)[C@@H](O)[C@H]7O)CC[C@]6(C)[C@H]5CC[C@@]43C)N2C1 (stereo not given in full) | 81.8% (active)
CCCCn1c(C)c(C(=O)OCC)c2cc(OC(=O)CCC)c3ccccc3c21 | 1.16%
C[C@@H]1O[C@@H](O[C@H]2C[C@@H](O)[C@]3(CO)[C@H]4[C@H](O)C[C@]5(C)[C@@H](C6=CC(=O)OC6)CC[C@]5(O)[C@@H]4CC[C@]3(O)C2)[C@H](O)[C@H](O)[C@H]1O | 13.4% [setting not given]
CCOC(=O)c1nc2ccccc2c(=O)n1-c1ccc(C)cc1Br | -0.06%
CCCCOc1ccc(C(=O)Nc2ccc(Cl)cc2C(=O)c2ccccc2)cc1 | -0.96%
O=C(Nc1ccc(Cl)cc1C(=O)c1ccccc1)c1cc([N+](=O)[O-])ccc1Cl | -4.58%
CCn1c(/C=C/C=C2\N(C)c3ccccc3C2(C)C)[n+](Cc2ccccc2)c2ccccc21 | 35.2% (active)
CC[n+]1c(/C=C/C=C2\N(C)c3ccccc3C2(C)C)n(-c2ccccc2)c2ccc(C)cc21 | 19.5%
CC[n+]1c(/C=C/C=C2\N(C)c3ccccc3C2(C)C)n(-c2ccccc2)c2cc(Cl)ccc21 | 13.7%
COCCOC(=O)C1=C(C)OC(N)=C(C#N)C12C(=O)N(CC(=O)OC)c1ccccc12 (stereo not given) | -4.79%
